# From PMC5540273 (PLoS ONE, 2017)
# Columns and labels:
# Conditions in all cases: concentration: 1 μM, replicates: in singlicate; n = 1
# [1] = system: CAMK2G
# [2] = system: CAMK4
# [3] = system: CAMKK1
# [4] = system: CAMKK2
# [5] = system: CASK
# [6] = system: T1, CDC2L1
# T1 construct: gene CDK11B
# [7] = system: CDC2L2
# [8] = system: T2, CDC2L5
# T2 construct: gene CDK13
# [9] = system: T3, CDK11
# T3 construct: gene CDK19
# [10] = system: CDK2
# 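Note: KINOMEscan kinase panel screen.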
Compound,%Inh [1],%Inh [2],%Inh [3],%Inh [4],%Inh [5],%Inh [6],%Inh [7],%Inh [8],%Inh [9],%Inh [10]
COc1cc2nccc(Nc3cccc(Oc4ccccc4)c3)c2cc1OC.Cl [GW284543],19%,0%,8%,19%,1%,0%,11%,0%,0%,0%
Cc1nnc(-c2ccc3ncn(-c4ccc(S(C)=O)cc4)c3c2)o1 (centres unmarked),0%,0%,0%,0%,0%,0%,10%,0%,0%,0%
CCC(=O)c1c(-c2ccccc2)c2cc(Cl)ccc2c(=O)n1Cc1cc(C(=O)NC2CC2)n(C)n1,6%,0%,2%,15%,0%,4%,0%,0%,3%,0%
Cc1nnc(-c2ccc(C)c(-c3ccc(C(=O)O)cc3)c2)o1 [GW608005],3%,0%,7%,0%,1%,0%,0%,0%,0%,0%
COC(=O)c1c(-c2ccccc2)c2cc(Br)ccc2c(=O)n1Cc1ccc(S(C)(=O)=O)cc1,21%,0%,10%,30%,0%,11%,0%,14%,24%,6%
COc1cc2ncn(-c3cc(OCc4ccncc4)c(C(N)=O)s3)c2cc1OC [GSK336313],18%,0%,0%,22%,7%,0%,23%,0%,0%,0%
Nc1ncnc2c1ncn2-c1ccc(Cl)cc1 [AH2635],13%,0%,0%,10%,0%,0%,28%,0%,0%,0%
Cc1c(Cn2c(C)nn3c(=O)cc(N4CCO[C@H](C)C4)nc23)cccc1C(F)(F)F [GSK2373690],18%,0%,0%,10%,14%,0%,8%,0%,14%,0%
CCCC(=O)Nc1n[nH]c2ncc(-c3cccc4ccccc34)cc12 [SB-642057],28%,22%,20%,30%,34%,0%,1%,0%,0%,56%
COc1ccc(-n2cnc3c(N)ncnc32)cc1 [SKF-97236],6%,12%,0%,0%,0%,0%,0%,4%,0%,19%
COc1cccc(C2=C(Nc3cccc(C(=O)O)c3)C(=O)NC2=O)c1 [SB-390770],14%,0%,1%,14%,13%,0%,0%,0%,0%,15%
Nc1nc(-c2ccccc2F)c(-c2ccnc3ccccc23)s1 [GW560459],10%,0%,10%,4%,0%,0%,8%,0%,0%,0%
COc1cc(Nc2nccc(N3CCC(NC(=O)C(C)c4ccc(Cl)cc4)C3)n2)cc(OC)c1OC (centres unmarked) [GSK1379757],21%,0%,0%,1%,0%,0%,13%,0%,3%,0%
Cc1nn2c(=O)cc(N3CCOCC3)nc2n1Cc1cccc(Cl)c1Cl [GSK2342769],10%,25%,2%,9%,0%,0%,6%,0%,16%,0%
COc1cc(OC)cc(-c2cc3cnc(N)nc3nc2NC(=O)NC(C)(C)C)c1,23%,0%,16%,29%,0%,2%,0%,0%,0%,0%
COc1ccc(CNC(=O)NC2CCN(c3ccnc(Nc4ccc(F)cc4)n3)C2)cc1 (centres unmarked) [GSK1379706],38%,0%,17%,26%,19%,2%,0%,0%,22%,3%

Compound,%Inh [1],%Inh [2],%Inh [3],%Inh [4],%Inh [5],%Inh [6],%Inh [7],%Inh [8],%Inh [9],%Inh [10]
COc1ccc(Nc2nccc(N3CCC(NS(=O)(=O)c4ccc(NC(C)=O)cc4)C3)n2)cc1 (centres unmarked) [GSK1379729],9%,4%,12%,5%,0%,0%,17%,0%,11%,2%
CN1C(=O)C(Nc2cc(Cl)c(O)c(Cl)c2)=C(c2ccc(Cl)cc2)C1=O [SB-404321],0%,0%,0%,0%,14%,0%,0%,0%,9%,0%
CCn1c(-c2ccoc2)nc2cnccc21 [SB-733887],6%,0%,4%,4%,3%,0%,6%,0%,0%,4%
Cc1ccc(Oc2ccc(Nc3ncnc4cc[nH]c34)cc2C)cn1,15%,0%,9%,5%,0%,0%,7%,0%,19%,0%
CCCNC(=O)Nc1ccc(Oc2ncnc3ccn(C)c23)cc1,15%,0%,5%,9%,13%,0%,0%,6%,3%,7%
CCn1c(-c2nonc2N)nc2ccccc21 [SB-693162/GW549034],1%,0%,9%,0%,0%,0%,29%,0%,11%,0%
Cn1c(=O)c(F)c(Nc2ccc(I)cc2F)c2c(=O)n(OC[C@H](O)CO)cnc21,34%,22%,24%,33%,0%,14%,15%,13%,0%,0%
Cl.c1ccc(Cn2cnc3cc(Nc4ncnc5ccccc45)ccc32)cc1 [GW272142],32%,0%,9%,31%,26%,0%,13%,0%,8%,0%
CCC(=O)c1c(-c2ccccc2)c2cc(Cl)ccc2c(=O)n1Cc1cc(S(C)(=O)=O)n(CC(F)F)n1,0%,0%,0%,6%,5%,1%,2%,24%,0%,0%
COc1cc2ncn(-c3cc(OCc4ccncc4Br)c(C(N)=O)s3)c2cc1OC [GW854278],11%,0%,15%,17%,34%,5%,10%,5%,11%,1%
O=C(NCc1cccs1)c1cc(C(=O)c2c(Cl)cccc2Cl)c[nH]1 [GW823670],0%,15%,0%,0%,5%,0%,0%,0%,14%,0%
COC(=O)c1c(-c2ccccc2)c2cc(Br)ccc2c(=O)n1Cc1ccc(NC(=O)CCC(=O)O)cc1,8%,0%,0%,0%,0%,16%,0%,13%,7%,4%
Cc1nc(N(C)[C@H]2CN(C(=O)CC#N)CC[C@H]2C)c2cc[nH]c2n1,12%,6%,7%,4%,15%,0%,0%,0%,0%,0%
Cc1cccc(-c2nc(Nc3ccc4c(cnn4C)c3)c3ccccc3n2)n1 [GW876731],0%,0%,2%,0%,0%,0%,6%,0%,10%,6%
Cl.NS(=O)(=O)c1cccc(Nc2cc(-c3ccc(F)cc3)n[nH]2)c1 [GW824645],0%,2%,0%,0%,20%,0%,0%,0%,3%,5%
C[C@@H]1CC[C@H](C(=O)NC2CCCCC2)CN1c1cc(-c2ccc3c(N)n[nH]c3c2)nc(N)n1 [GSK2291363],38%,0%,24%,37%,18%,0%,23%,0%,7%,1%
